High-throughput results (PubChem)
The list is not random: actives were taken first. Their share in the collection is about 3.3%.
CASP6 VEID inh – inhibitors of human caspase-6 | AID 686996 | inhibition, % at 12.5 µM | 0.53% of 350,000 active | purified caspase-6, Z-VEID-R110 cleavage fluorescence | P55212;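 active = mean inhibition across replicates at least about 35%, with every replicate also reaching that limit, limit read from the data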
ERAP1 HTS inh – inhibitors of human ERAP1 aminopeptidase. Q9NZ08. recombinant ERAP1, Leu-AMC fluorescence, 60 min. inhibition, % at 10.7 µM. 0.15% of 340,000 active. AID 652197;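 active = mean replicate inhibition of at least 30%, or all replicates individually reaching that 30% level; inactive = mean below 30% and not every replicate reaching it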
FGF22 binding – binders of recombinant human FGF22 by thermal shift; activity (Tm shift, normalised), % at 9.99 µM; SYPRO orange fluorescence; percent of sucrose octasulfate shift, DMSO zero; AID 651658; Q9HCT0; 1.5% of 340,000 active;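 active = mean Tm shift, scaled 0 neutral to 100 positive control, at about 1.3% or above, every replicate too, limit read from the data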
Target sequence (Q9HCT0 whole entry, looked up): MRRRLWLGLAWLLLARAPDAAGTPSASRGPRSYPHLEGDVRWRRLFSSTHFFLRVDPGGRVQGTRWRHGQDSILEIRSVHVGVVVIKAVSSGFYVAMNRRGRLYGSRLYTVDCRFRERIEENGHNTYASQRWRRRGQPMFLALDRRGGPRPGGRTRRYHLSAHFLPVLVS
SIRT5 inh – blocks human SIRT5 desuccinylation of peptide; Q9NXA8; Purified SirT5, succinyl-peptide AMC, trypsin-coupled fluorescence; inhibition, % at 15 µM; 1.1% of 330,000 active; AID 652115; in the data active = inhibition above about 15%
Target sequence (Q9NXA8 whole entry, looked up): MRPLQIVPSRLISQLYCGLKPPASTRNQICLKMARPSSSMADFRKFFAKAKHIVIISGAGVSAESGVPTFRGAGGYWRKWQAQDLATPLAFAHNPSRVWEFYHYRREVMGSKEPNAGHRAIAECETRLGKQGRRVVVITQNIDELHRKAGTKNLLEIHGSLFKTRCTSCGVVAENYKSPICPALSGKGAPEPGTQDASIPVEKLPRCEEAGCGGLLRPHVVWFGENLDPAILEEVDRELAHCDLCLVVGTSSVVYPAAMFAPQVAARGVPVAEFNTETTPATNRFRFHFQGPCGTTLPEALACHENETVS
GSIS activator – GLuc luminescence reporter in INS-1E cells, primary screen for activators of glucose-dependent secretion of insulin; INS-1E GLuc reporter insulin secretion, 2-3 h; activation, % at 16.6 µM; 0.61% of 370,000 active; AID 743287;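 active = lowest replicate activation of at least 40%, so every replicate reaches that level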
Numbers stand for hits; n = inactive; x = no result shown; ! = not confirmed by another sample.

SMILES	CASP6 VEID inh	ERAP1 HTS inh	FGF22 binding	SIRT5 inh	GSIS activator
Cc1ccnc(NC(=O)Nc2ccc(Br)cc2Cl)c1	x	x	x	x	133
CC(C)c1nnc(N2C(=O)c3oc4ccccc4c(=O)c3C2c2ccco2)s1 (centres undefined)	x	x	x	x	n
CCOc1cc(/C=N/n2cnnc2)ccc1OS(=O)(=O)c1ccc(C)cc1	n	n	44	n	n
C[C@@H]1CN([C@@H](C)CO)C(=O)c2cccc(NC(=O)Nc3ccc4c(c3)OCO4)c2O[C@H]1CN(C)Cc1ccc(Cl)c(Cl)c1	n	n	n	n	n
Cc1ccc(C(=O)O/N=C(\c2ccccc2)c2cccnc2)cc1	n	n	n	33.4	n
CCOc1ncccc1C(=O)NCCc1ccc(S(N)(=O)=O)cc1	n	n	n	n	n
CC(C)Cc1nnc(NC(=O)Cc2cccs2)s1	n	n	43	n	n
COc1ccc(/C=C/C(=O)c2cc3c(cc2N)OCO3)cc1	n	n	43	n	n
Cn1nc(CSc2ccccc2)c(C=O)c1Cl	n	n	n	15	n
CCC(O)(CC)C(=O)NN(C(=O)CCl)c1ccccc1	n	n	n	n	n
COc1ccc(NC(=O)N(C)C[C@@H]2OCCCC[C@@H](C)Oc3ccc(NS(=O)(=O)c4ccccc4)cc3C(=O)N([C@@H](C)CO)C[C@@H]2C)cc1	n	n	n	n	n
C=C1C(=O)c2sccc2C(c2ccc(OC)c(OC)c2)C1COC(C)=O (centres undefined)	n	n	n	n	115
COCCNC(=O)/C(C#N)=C/c1ccc(O)c([N+](=O)[O-])c1	n	n	43	n	n
COCC(=O)N1CC2(C1)CN(C(=O)Nc1ccccc1F)[C@H](CO)c1c2c2ccc(OC)cc2n1C	x	x	x	x	n
C[C@@H]1CN([C@H](C)CO)C(=O)CCCn2nncc2CO[C@H]1CN(C)Cc1cccnc1	n	n	n	17!	n
COc1ccc(S(=O)(=O)Nc2ccc3c(c2)C(=O)N([C@@H](C)CO)C[C@@H](C)[C@@H](CN(C)S(=O)(=O)c2ccc(Cl)cc2)OCCCC[C@@H](C)O3)cc1	n	n	n	15	n
O=C1CC2c3ccccc3C1C1C(=O)N(CCc3ccccc3)C(=O)C21 (centres undefined)	n	n	43	n	n
C[C@@H]1CN([C@@H](C)CO)C(=O)c2c(c3ccccc3n2C)-c2ccccc2CO[C@@H]1CN(C)Cc1cccc2c1OCCCO2	n	n	n	25	n
CCOc1ccc(CCNC(=O)COC(=O)COc2ccc(Cl)cc2)cc1OCC	n	n	n	n	45.0
CCOc1cccc(C(=O)Nc2cc(C)ccc2NC(=O)c2ccco2)c1	n	n	n	n	n
Cc1ccn2c(NC3CCCCC3)c(-c3cccc(-c4cccc(Cl)c4)c3)nc2c1	n	n	n	16	n
Cn1cnc(CCNC(=O)C[C@@H]2CC[C@H]3[C@@H](COC[C@H](O)CN3C(=O)C3CCCC3)O2)c1	n	n	n	n	n
CSc1ccccc1C(=O)C1CCCN(Cc2cnn(-c3ccccc3)c2)C1 (centres undefined)	n	n	43.3	n	n
CCNC(=O)C[C@@H]1CC[C@@H]2[C@H](COc3ccc(NS(C)(=O)=O)cc3C(=O)N2C)O1	n	n	n	n	n
C[C@H](CO)N1C[C@H](C)[C@@H](CN(C)C(=O)NC2CCCCC2)Oc2cc(C#Cc3cccc(F)c3)ccc2S1(=O)=O	x	x	x	x	n
SMILES	CASP6 VEID inh	ERAP1 HTS inh	FGF22 binding	SIRT5 inh	GSIS activator
O=C(OCC(=O)c1c[nH]c2ccccc12)c1ccc([N+](=O)[O-])s1	n	n	n	n	n
CCC(=O)N1N=C(c2cccc(NS(C)(=O)=O)c2)CC1c1cccs1 (centres undefined)	n	n	n	n	n
COC(=O)[C@]1(Cc2ccccc2)N[C@H](CN(C)C(=O)c2ccccc2)[C@@H]2C(=O)N(Cc3ccccc3)C(=O)[C@@H]21	n	n	43.1	n	n
COCCCC1CCN(C(=O)C2CCC(=O)N(CCCc3ccccc3)C2)CC1 (centres undefined)	n	n	43	x	x
Cc1ccc(NC2=NCC(=O)N2C2CCCC2)cc1	n	n	43	n	n
Cc1ccc(Cc2c(-c3cccc(Br)c3)nc3c(Cl)cc(C(F)(F)F)cn23)cc1	n	x	n	25.0	n
CC(C)(C)N1CC(C(=O)O)CC1=O (centres undefined)	n	n	43	n	n
O=C(C1CCOCC1)N1C[C@@H]2[C@H](c3ccccc31)[C@@H](CO)N2Cc1ccccc1F	n	n	n	n	n
COc1ccc([N+](=O)[O-])c(S(=O)(=O)c2ccccc2)n1	n	n	n	x	x
CCN1C(=O)S/C(=C/c2ccc(Oc3ccc([N+](=O)[O-])cn3)c(OC)c2)C1=O	n	n	43	n	n
Cc1ccc(SCC(=O)N2N=CCC2c2ccccc2)cc1 (centres undefined)	n	n	44	n	n
Cc1cc(C)cc(-n2cccc2/C=C2/C(=N)N3C(=NC2=O)SN=C3S(C)(=O)=O)c1	37.4	n	n	n	n
Cc1ccc2nc(N(CCCN(C)C)C(=O)c3ccco3)sc2c1	n	x	n	n	n
CCCNC(=O)Nc1ccc2c(c1)OC[C@@H](C)N(C(=O)C1CCC1)C[C@@H](C)[C@@H](OC)CN(C)C2=O	n	n	n	n	n
Oc1ccccc1/C=N/[n+]1ccccc1	n	97	n	n	n
CC(Nc1ccc2ccccc2c1)C(=O)N/N=C/c1ccncc1 (centres undefined)	61	n	n	n	n
O=C1NC(c2ccccc2)=N/C1=C/c1ccco1	39	n	n	n	n
CCC(=O)N1CC[C@H]2[C@H](CO)Nc3ccc(C#Cc4cccnc4)cc3[C@H]21	n	n	n	n	n
Cc1cc(NC(=O)CSc2ccc3nnc(-c4ccccc4)n3n2)no1	n	n	n	n	n
O=C(C[C@H]1C[C@@H]2c3cc(NC(=O)Nc4ccccc4)ccc3O[C@@H]2[C@H](CO)O1)NC1CCCC1	n	n	n	0.5	n
CCOC(=O)N(C)C[C@H]1OCc2cn(nn2)CCCC(=O)N([C@H](C)CO)C[C@H]1C	n	n	n	17	n
COc1ccc2c3c(n(C)c2c1)[C@@H](CO)N(Cc1nccs1)CC31CN(C(C)=O)C1	x	n	n	x	n
COc1ccc(OC)c2c1cc(C(=O)N[C@@H](Cc1ccccc1)C(=O)O)n2C	n	n	n	n	n
C[C@H]1CN([C@@H](C)CO)C(=O)CCCn2cc(nn2)CO[C@H]1CN(C)Cc1ccccc1	n	n	n	25	n
O=C(CC1CC1)Nc1ccc2c(c1)[C@@H]1C[C@H](CC(=O)N3CCc4ccccc4C3)O[C@@H](CO)[C@@H]1O2	n	n	n	n	n
O=C(N[C@H]1CC[C@H](CCn2cc(-c3ccc(F)cc3)nn2)O[C@H]1CO)c1cnccn1	n	n	n	n	n
